Results from the supplement of paper PMC3842684.

system: P. falciparum NF54-pfs16-GFP late (IV-V) stage gametocytes; assay: relative % inhibition of viable gametocyte number; higher = more gametocytocidal; conditions: 0.5 µM; stage: late (IV-V) gametocyte; incubation 72 h
Summary of the method: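 Magnet-isolated NF54 pfs16-GFP gametocytes at early (I/IIa, day 2) or late (day 8) stage were exposed to compound at 5 or 0.5 µM for 72 h at 37°C, 5% CO2, 5% O2, at 10% parasitaemia and 0.1% haematocrit. Elongated GFP objects with MitoTracker Red signal above cut-off were counted as viable by confocal imaging. Relative inhibition was normalised to in-plate vehicle and positive-control wells.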

Compound | relative % inhibition
Nc1nc(Nc2cccc(F)c2)nc2ccccc12 | 15.1%
O=C(Nc1ccc(-c2nc3ccccc3[nH]2)cc1)c1ccc(Cl)c(Cl)c1 | 0.0958%
Cc1cc(C)cc(Nc2cc(C)nc3nc(C(F)(F)F)nn23)c1 | -4.65%

same assay, conditions: 5 µM; stage: late (IV-V) gametocyte; incubation 72 h

Compound | relative % inhibition
c1ccc(Cn2c(N=Nc3c(Nc4ccccc4)ccc4ccccc34)nc3ccccc32)cc1 | 100%
COc1ccc(C(=O)C2CC2c2ccc(Cl)cc2)cc1 (stereo unspecified) | 48.3%
C=CCc1c(C)nc2ccccc2c1O | 53.7%
CCc1ccc(CNCC(O)c2ccccc2)cc1 (stereo unspecified) | 11.4%
Cc1ccc(NC(=O)Nc2cccc(Cl)c2)cc1F | 21.8%
O=C(NCC1Cc2cccc(-c3ccncc3)c2O1)c1csc2c1CCCC2 (stereo unspecified) | -0.912%
O=C(NCCCN1CCC(N2CCCCC2)CC1)C1=Cc2cc(Br)ccc2OC1 | 19.4%
COc1cc(SC)ccc1C(=O)N1CCCC(C)C1 (stereo unspecified) | 6.01%
Cc1cccc(N2C(=O)C3C(C2=O)C2(c4ccccc4)C(=O)C3(c3ccccc3)C(c3ccc4c(c3)OCO4)=C2c2ccc3c(c2)OCO3)c1 (stereo unspecified) | 10.9%
Cn1c(=O)n(C)c2cc(CNCCNc3ccnc4cc(Cl)ccc34)ccc21 | 90.2%
Cc1ccc(Cl)cc1N1CCN(CCCNC(=O)C2CCN(c3nc4ccccc4[nH]3)CC2)CC1 | -3.06%
COC(=O)c1ccc(Cl)c2c1C1C=CCC1C(c1cccc3ccccc13)N2 (stereo unspecified) | 35.3%
CCC(O)c1ccc(Br)cc1NC(=O)c1cccc(Cl)c1 (stereo unspecified) | 28.6%
CCOC(=O)c1cnc2c(C)cccc2c1Nc1ccc(C(C)=O)cc1 | -0.973%
O=C(NCc1ccco1)C1CCN(S(=O)(=O)c2ccc(Cl)cc2)CC1 | 50%
O=c1nc(C=Cc2ccc(Br)cc2)oc2ccccc12 | 101%
COc1ccc(C(=O)C(CCC(CNC(C)(C)C)C(=O)c2ccc(OC)cc2)CNC(C)(C)C)cc1 (stereo unspecified) | 104%
CC1=C(CC(=O)c2cccc([N+](=O)[O-])c2)C(=O)c2ccccc2C1=O | 54.1%
Cc1cc(Nc2ccc(OCc3ccccc3)cc2)nc2cc(O)ccc12 | 78.3%

Compound | relative % inhibition
CCCCC(O)(c1ccc(Cl)cc1)C(CN1CCOCC1)c1ccc(Cl)cc1 (stereo unspecified) | 40.8%
Cc1sc(NC(=O)c2ccccc2)c(C(c2cccs2)N2CCN(c3ccccc3)CC2)c1C (stereo unspecified) | 77%
COc1ccc2c(c1)OC(O)(C(F)(F)C(F)(F)F)CC2=O (stereo unspecified) | 10.1%
CCCN(CCC)CC(O)COc1ccccc1C(=O)Nc1ccccc1 (stereo unspecified) | 65.1%
CC1CC(C)CN(C(=O)c2ccc(Cl)cc2Cl)C1 (stereo unspecified) | 3.37%
CCCOCc1cc(CN2CCN(c3cccc(Cl)c3)CC2)c(O)c2ncccc12 | 102%
CCOc1cccc2sc(N(Cc3cccnc3)C(=O)C3CCCCC3)nc12 | 11.9%
O=C(Nc1ccccc1O)c1ccc(Oc2cccc(C(=O)Nc3ccccc3O)c2)cc1 | 8.35%
COc1ccc(-c2nonc2NC(=O)c2cccc(C)c2)cc1OC | -9.12%
Cc1ccc(S(=O)(=O)c2c(COC(=O)c3cccc(C)c3)c(-c3ccccc3)nn2C)cc1 | 20.4%
COc1cccc(Nc2nc(NCCO)c3ccccc3n2)c1 | 50.8%
CCOc1ccccc1CN1CCc2nc3cc(C(C)(C)C)nn3c(O)c2C1 | 76.6%
Oc1ccccc1CNCC12CC3CC(CC(C3)C1)C2 | 29.3%
COc1ccc(C2=C(c3ccc(OC)cc3)C3(c4ccccc4)C(=O)C2(c2ccccc2)C2C(=O)N(c4ccc(C)cc4)C(=O)C23)cc1 (stereo unspecified) | 28.5%
CCN(CC)CCNc1ccnc2cc3ccccc3cc12 | 43.7%
COc1ccc(-c2nc(N3CCN(C(=O)C4CCCCC4)CC3)c3c4c(sc3n2)CCCC4)cc1 | 86.8%
Nc1nc(Nc2cccc(F)c2)nc2ccccc12 | 2.78%
O=C(Nc1ccc(-c2nc3ccccc3[nH]2)cc1)c1ccc(Cl)c(Cl)c1 | -12%
Cc1cc(C)cc(Nc2cc(C)nc3nc(C(F)(F)F)nn23)c1 | -1.16%
